CSC inhib = cancer stem cell inhibition; cancer stem cell-like cells viability, luminescence; inhibition, % at 7.5 µM; hit rate 1.1% among 300,000; AID 2717; in the data active = inhibition above about 75%; inconclusive = no clear call, values can overlap the other calls; tested in HMLE shEcad cells
SKKanGAS inh = blocks kanamycin growth of S. pyogenes SKKanGAS strain. BacTiter-Glo, 6 h. inhibition, % at 7.5 µM. AID 1662. hit rate 1.3% among 300,000;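 active = mean replicate score, as percent of positive control median, at least 50; inconclusive = mean below 50 but one replicate at or above 50; inactive = mean and every replicate below 50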;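 also: strain carries kanamycin resistance gene driven by streptokinase promoter and grows in 40 µg/ml kanamycin; loss of luminescence reflects streptokinase promoter inhibition or plain growth inhibition; 0% = median of DMSO wells and 100% = positive control at its reference dose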
Calb FLC = C. albicans growth modulation with fluconazole. AID 1979. C. albicans CaCi-2 (fluconazole-resistant clinical isolate) + fluconazole, Alamar Blue growth, 48 h. hit rate 0.57% among 300,000. growth inhibition, % (no concentration beside the values);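 active = growth inhibition above about 58% in most replicates, limit read from the data, passing the limit was not always enough; inconclusive = exactly half the replicates above a set limit; inactive = most replicates below a set limit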;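 also: all wells also contain fluconazole at 8 µg/ml as a sub-toxic cotreatment; 0% = median of DMSO wells and 100% = median of geldanamycin control wells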
MPTP block = permeability transition pore inhibition; hit rate 1.4% among 360,000; inhibition, % at 10 µM; isolated mouse mitochondria, Ca2+ swelling absorbance, 30 min; AID 602449;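 active = inhibition of 50% or more, scaled per plate between neutral and stimulator controls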;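 also: 0% = DMSO wells given calcium and 100% = 1 mM EGTA wells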
Mdm2-MdmX inh = human Mdm2/MdmX binding inhibition; hit rate 3% among 330,000; inhibition, % at 8 µM; O15151+Q00987; SaOS-2 split-luciferase Mdm2/MdmX complementation, luminescence;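 active = inhibition of at least 50% at 8 µM in the primary screen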
Beta apoptosis = beta cell apoptosis inhibition; hit rate 0.8% among 300,000; protection from apoptosis, % (concentration not given with the values); INS-1E cytokine-induced death, ATP luminescence, 48 h; percent of positive-control rescue, neutral wells zero;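 active = Every replicate reaches about 75%, or at least half do and their mean reaches it too, limit read from the data; inconclusive = At least half of replicates reach the limit but their mean does not; inactive = Under half of replicates reach the limit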;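 also: 0% = cytokine-treated negative control wells and 100% = positive control rescue; higher means more ATP so stronger rescue from cytokine killing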
Mdm2 MdmX conf = human Mdm2/MdmX binding inhibition, confirmed | shares compounds with Mdm2-MdmX inh | luminescent assay | inhibition, % at 8 µM | hit rate 55% among 10,000 | AID 489028; in the data active = inhibition above about 40%
Full FLuc ctr = full-length luciferase inhibition in Mdm2/MdmX counter-screen. SaOS-2 full-length luciferase counterscreen, luminescence. AID 504607. shares compounds with Mdm2-MdmX inh. hit rate 77% among 6,200. inhibition, % at 8 µM;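 active = mean inhibition at 8 µM reaching about 37%, which flags the compound as non-specific, limit read from the data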;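 also: p53-null SaOS-2 cells with luciferase driven by a doxycycline-inducible promoter; compound on cells about two nights before reading with doxycycline added after day one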
* marks the source's active call; other numbers are inactive results; ? = inconclusive; . = no result shown. Compounds with a hit are over-represented: about 5.4% of the library has one in this group of screens.

SMILES	CSC inhib	SKKanGAS inh	Calb FLC	MPTP block	Mdm2-MdmX inh	Beta apoptosis	Mdm2 MdmX conf	Full FLuc ctr
COc1ccc(OCC(=O)Nc2ccc3c(c2)nc(CCN2CCCC2)n3C)cc1	-12	1	-8	0	29	-2	.	.
O=C(NCCC1=CCCCC1)c1c(O)nc2ccccn2c1=O	-1	3	2	-1	33	-2	.	.
CCN(CCNCC(O)COc1ccccc1C(C)C)c1cccc(C)c1 (stereo unspecified)	100*	15	11	4	68*	29	41*	75*
CC(C)(C)C(C(=O)NCc1ccccc1)N1CCN(CCN2CCOCC2)CC1 (stereo unspecified)	.	.	.	-1	.	.	.	.
COc1ccc(C2c3ccc4ccccc4c3Oc3ncn(CCN4CCOCC4)c(=N)c32)cc1OC (stereo unspecified)	.	-2	39	-5	69*	.	47*	67*
CCOC(=O)C1=C(C)Nc2sc(C(=O)c3ccc(F)cc3)c(N)c2C1c1ccc(C(=O)OC)cc1 (stereo unspecified)	.	31	8	6	61*	1	22	.
Nc1c(-c2cccs2)nc2ccccn12	.	.	.	-1	.	.	.	.
Cc1ccc(-c2cc(-c3ccc4c(c3)OCO4)c(C#N)c(N)n2)o1	2	13	26	-1	57*	-7	27	.
CC(NC(=O)c1ccc2c(c1)OCO2)c1cccc(C(F)(F)F)c1 (stereo unspecified)	.	.	.	-2	20	4	.	.
COc1ccc(-c2nc(NC(=O)C3CC(=O)N(c4ccc5c(c4)OCCO5)C3)sc2C)cc1 (stereo unspecified)	53	55*	0	13	66*	43	58*	36*
Cc1oc(-c2ccc(Cl)cc2)cc1C(=O)/C(C#N)=C/Nc1ccccc1	5	2	-6	4	62*	-3	10	.
COCC(COS(N)(=O)=O)C(C)C (stereo unspecified)	6	1	2	0	23	.	.	.
NCCC(=O)N1c2ccccc2Sc2ccccc21	-1	-5	-17	-1	34	-4	.	.
COc1ccc(OC)c(-c2nc(C(=O)NC3CCN(Cc4ccccc4)CC3)cc3c2[nH]c2ccccc23)c1	-1	27	-2	1	50*	.	20	.
CC(NS(=O)(=O)c1ccccc1)C(=O)NCc1ccco1 (stereo unspecified)	4	-4	-4	-1	8	-7	.	.
COc1ccccc1CNC(=O)C1(C)CCN1C(=O)Cc1ccc(-c2ccccc2)cc1 (stereo unspecified)	.	.	.	-1	.	.	.	.
COc1cc(NC(=O)c2ccccc2Cl)c2ncccc2c1	51	5	-16	1	57*	-1	50*	52*
COc1cc(NC(=O)c2cccc3c2C(=O)N(C2CCCCC2)C3)cc(OC)c1OC	8	29	33	0	78*	8	43*	61*
N#C/C(=N/Nc1ccc(S(=O)(=O)N2CCOCC2)cc1)C(N)=O	0	7	-1	-1	6	-5	.	.
CCOc1ccc2c(c1)sc(N)[n+]2Cc1cc(C)cc2cccnc12	-6	5	1	42	58*	63	65*	60*
COc1cc(N/N=C(\C)c2ccc(N)cc2)nc(-c2ccccc2)n1	-8	12	5	1	14	5	.	.
COc1cc(NC(=O)c2cccc(C)c2)ccc1NC(=O)c1cc2ccccc2o1	16	0	-2	1	67*	14	36	81*
O=C(CSc1nc(-c2ccco2)cc(C(F)(F)F)n1)Nc1ccc2c(c1)OCO2	46	-11	1	4	62*	-3	65*	44*
CC(C)=CCC/C(C)=C/CC(C)(C)CNCCN1CCNCC1	65	-11	-23	.	88*	7	30	.
COc1ccc2c(c1)O[C@H](c1ccc3c(c1)OCO3)[C@@H](O)C2=O	34	0	-1	0	50*	25	-10	.
CC(C)[C@H](NC(=O)c1ccc(Cl)c([N+](=O)[O-])c1)C(=O)NCc1ccc(F)cc1	-3	1	-3	2	13	-9	.	.
Cc1c(C(N)=O)cc([N+](=O)[O-])cc1[N+](=O)[O-]	.	.	.	1	.	.	.	.

Screening data: PubChem BioAssay, several laboratories
